Screening data: PubChem, National Center for Advancing Translational Sciences (NCATS)
Sm TGR inh = S. mansoni TGR enzyme inhibition; purified TGR, DTNB reduction, TNB absorbance 405 nm; Potency, µM (top dose mostly 114 µM), actives largely listed as inhibitors; 3% of 360,000 active; further: nearly all actives have a fitted effect of over 60% in size
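Kinetic colorimetric format: TGR-catalysed, NADPH-driven DTNB reduction monitored via TNB absorbance. Enzyme dispensed at 20 nM; compound exposure 15 min at room temperature before reaction start.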
Pf growth 48h = inhibits P. falciparum growth in the first generation, 48 h | Potency, µM (highest dose often 28.7 µM), most hits filed as inhibitors | P. falciparum luciferase growth in erythrocytes, 48 h | 5.9% of 310,000 active
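Here the parasites carry a stable luciferase gene and grow inside erythrocytes in Albumax-based RPMI medium with compound for one erythrocytic cycle. Activity is scored as loss of luminescent signal.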
CHX counter = affects cycloheximide protein synthesis inhibition readout, counter-screen; max response, %; cell reporter, cycloheximide protein synthesis inhibition counterscreen; 12% of 300,000 active; in the data active means max response mostly above about 13%, no sharp cut-off; inactive means mostly below about 14%; further: read at 38.3 µM for the half of the compounds with a filed dose
Shiga toxin inh = blocks Shiga toxin action in Vero cells; Vero cells, Shiga toxin protein synthesis inhibition reporter; inhibition, % at 38.7 µM; 9.2% of 290,000 active; AID 2315; in the data active means inhibition mostly above about 28%, no sharp cut-off; inactive means mostly below about 43%
Pf growth 96h = P. falciparum growth inhibition at 96 hours; P. falciparum luciferase reporter growth, 96 h; Potency, µM (series often up to 28.7 µM), most hits filed as inhibitors; 6.9% of 320,000 active; AID 504834
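Delayed-death screen, second-generation endpoint: infected erythrocytes, 2% hematocrit, 0.05% parasitemia final; 96 hours at 37 C, 5% CO2; luciferase detection reagent; luminescence decrease equals reduced growth.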
NS1 function inh = influenza NS1 inhibition | Potency, µM (series often up to 46.1 µM) | 0.4% of 270,000 active; calls by dose curve; further: actives are rising curves; nearly all actives have a fitted effect of over 50% in size
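Recovery from NS1-induced slow growth read by OD600 in budding yeast switched to galactose assay medium (pH 6.0, -URA) at 1:100 dilution. Compound 23 nl per well; the matching strain lacking NS1 serves as control.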
Of the large screens only hits and unclear results are named; the others gave an inactive call. Sampled rows, rich in hits. Any-hit rate of the full collection: about 21%. Unless noted, the call rests on the fitted dose curve; in most records, active means well fitted curve in the direction sought with a large enough effect; inconclusive means small, poorly fitted or top-dose-only effect, or another doubt; inactive means no such curve, though single readings can be large; an effect the other way counts as inactive or inconclusive.

COc1ccc(C(=O)CSc2nnc(CN3CCCCC3)n2-c2ccc(Cl)cc2)cc1OC	Pf growth 48h inconclusive, Pf growth 96h 10.4µM
COC(=O)C1=C(c2ccc(F)cc2F)C[C@@H]2CC[C@H]1N2C(=O)NC1Cc2ccccc2C1	Pf growth 96h inconclusive (no result: CHX counter, Shiga toxin inh, NS1 function inh)
CCc1ccc(OCC(=O)NNC(=O)c2cnccn2)c(Br)c1	Pf growth 48h 10µM, CHX counter 18, Shiga toxin inh 39, Pf growth 96h inconclusive
Cc1ccc(S(=O)(=O)N2CCOCC(=O)NCCOCCNC(=O)COCC2)cc1	none (no result: Pf growth 48h, Pf growth 96h)
O=C(Nc1ccno1)Nc1ccc(Cl)cc1Cl	CHX counter 11
CCCn1c(=O)c(C(=O)NCCc2ccccc2)c(O)c2ccccc21	Pf growth 96h 15µM
CCOC(=O)CSc1nc2c(sc(=S)n2Cc2ccco2)c(=O)n1-c1ccc(F)cc1	Pf growth 48h 10µM, NS1 function inh inconclusive
Cn1c(N)c(S(=O)(=O)N2CCN(Cc3ccccc3)CC2)c(=O)n(C)c1=O	Pf growth 48h inconclusive (no result: NS1 function inh)
CCOP(=S)(OCC)SCCSCC	Pf growth 96h inconclusive (no result: CHX counter, Shiga toxin inh, NS1 function inh)
CCOC(=O)C1CCN(C(=O)CCC(=O)NNc2nc3ccccc3c3nc(C)nn23)CC1	Pf growth 48h inconclusive, Pf growth 96h inconclusive
Cc1cccc(CC2C(=O)Nc3ccccc32)c1 (centres undefined)	none (no result: Pf growth 48h, CHX counter, Shiga toxin inh, Pf growth 96h, NS1 function inh)
Cc1cc(C)cc(N2C(=O)CS(=O)(=O)C23C(=O)N(Cc2ccccc2)c2ccccc23)c1 (centres undefined)	none (no result: Pf growth 48h, CHX counter, Shiga toxin inh, Pf growth 96h, NS1 function inh)
Cc1nc2cc(-c3sccc3-n3cccc3)nn2c(C)c1C	CHX counter 34, Shiga toxin inh 60
CC(C)(C)c1ccc(OCC(=O)Nc2ccncc2)c(Br)c1	CHX counter 31, Shiga toxin inh 100, Pf growth 96h inconclusive
Cc1ccc(NC(=O)Cn2c(=O)ccc3cc(S(=O)(=O)N4CCC(C)CC4)ccc32)cc1Cl	none (no result: Pf growth 48h, CHX counter, Shiga toxin inh, Pf growth 96h, NS1 function inh)
Cc1ccc(-c2nc(=S)c3c(n2Cc2ccco2)CC(C)(C)OC3)cc1	Pf growth 48h inconclusive, Pf growth 96h 8.28µM
C=CCNC(=S)Nc1ccc(C(N)=O)cc1	Sm TGR inh inconclusive
O=C(NCc1ccccn1)Nc1ccc(Cl)cc1Cl	CHX counter 37, Shiga toxin inh 66, Pf growth 96h inconclusive
Cc1cccc(Nc2nc(N)c([N+](=O)[O-])c(N3CC(C)OC(C)C3)n2)c1 (centres undefined)	Pf growth 48h inconclusive, Pf growth 96h inconclusive
COc1ccc(Nc2cc(C)c3cc(NC(=O)Cc4ccc(Cl)cc4)ccc3n2)cc1	none (no result: Pf growth 48h, CHX counter, Shiga toxin inh, Pf growth 96h, NS1 function inh)
CCOc1ccc(-c2nnc(-c3cccs3)o2)cc1OCC	CHX counter 24, Shiga toxin inh 58
CCOc1ccc(-c2cc(C(=O)N/N=C/c3cccnc3)c3ccccc3n2)cc1	CHX counter 26, Shiga toxin inh 62, Pf growth 96h inconclusive
Cc1ccc(CNc2cnccn2)cc1	Shiga toxin inh 27
COC(=O)c1c(C)sc(-c2c(-c3cccc(Cl)c3)[nH]c3c2c(=O)[nH]c(=O)n3C)c1O	none (no result: Pf growth 48h, CHX counter, Shiga toxin inh, Pf growth 96h, NS1 function inh)
COc1ccc2[nH]c(C)c(C(=O)CN3CC(C)OC(C)C3)c2c1 (centres undefined)	Pf growth 96h inconclusive
Cc1cc(Cl)ccc1C(=O)C1CCCN(C(=O)c2n[nH]c3c2CCCC3)C1 (centres undefined)	Pf growth 96h inconclusive
COc1ccc(C)cc1-n1c(SCC(=O)Nc2cc(C)on2)nc2sc(C)c(C)c2c1=O	Pf growth 48h 9.3µM
CC(Nc1ccc(Br)cc1)C(=O)Nc1cccc(S(=O)(=O)N2CCOCC2)c1 (centres undefined)	Pf growth 48h inconclusive (no result: CHX counter, Shiga toxin inh, NS1 function inh)
CCn1c(COc2cccc3cccnc23)nnc1SCC(=O)O	Sm TGR inh inconclusive (no result: Pf growth 48h)
O=C(OCCN1CCCCC1)c1ccccc1F	Pf growth 96h inconclusive
COc1ccc(CC(=O)NCc2nc3cccnc3n2Cc2ccc(C)cc2)cc1	none (no result: Pf growth 48h, CHX counter, Shiga toxin inh, Pf growth 96h, NS1 function inh)
CCOc1ccc(-c2nc(-c3cccs3)c(CC(=O)O)s2)cc1OC	CHX counter 24 (no result: NS1 function inh)
O=C(Nc1ccccc1N1CCCCC1)c1cccc([N+](=O)[O-])c1	Pf growth 96h inconclusive (no result: NS1 function inh)
Cc1cc(/C=C2\C(=O)NC(=O)N(c3ccc(Cl)cc3)C2=O)c(C)n1-c1cccc(C(=O)O)c1	Sm TGR inh 7.1µM, Pf growth 96h inconclusive
CN(CC(=O)Nc1c(F)cccc1F)Cc1cccs1	CHX counter 14
COCCCNC(=O)c1ccc(CS(=O)(=O)Cc2cccc(C)c2)o1	Pf growth 96h inconclusive
CCOC(=O)c1ccccc1N/C=C/C(=O)c1cccs1	CHX counter 74, Shiga toxin inh 156
COC(=O)c1cc2ccccc2c(-c2c(O)ccc3ccccc23)c1O	Pf growth 48h 9.3µM, Pf growth 96h inconclusive
Cc1ccccc1Nc1c(-c2ccc(O)cc2)nc2c(C)cccn12	none (no result: Pf growth 48h, CHX counter, Shiga toxin inh, Pf growth 96h, NS1 function inh)
COc1ccc(C2CC(c3ccccc3)Oc3c(C)ccc(C)c32)cc1 (centres undefined)	none (no result: Sm TGR inh, Pf growth 48h, Pf growth 96h, NS1 function inh)
C#CCSc1nnc(-c2cccc3ccccc23)o1	none (no result: Sm TGR inh, Pf growth 48h, CHX counter, Shiga toxin inh, Pf growth 96h)
C=CCNC(=O)Nc1ccc(Br)cc1Cl	none
C/C(=N/NC(=O)c1ccc(C)nc1)c1ccc2c(c1)CCCC2	none (no result: NS1 function inh)
Fc1ccccc1NC(=S)N1CCN(C/C=C/c2ccccc2)CC1	Pf growth 96h 0.59µM
Cc1ccc(OCC(=O)c2cc(C)n(C)c2C)c([N+](=O)[O-])n1	Sm TGR inh inconclusive, CHX counter 29.5, Shiga toxin inh 80.3
COc1ccc(Cl)cc1-n1nnc(-c2nsc(NC(=O)c3ccccc3Cl)n2)c1C	none (no result: Pf growth 48h, CHX counter, Shiga toxin inh, Pf growth 96h, NS1 function inh)
CC(C)CN1CCC(=O)N([C@H](CSc2ccc(Br)cc2)c2ccccc2)CC1	Sm TGR inh 2.82µM
CCCCC(=O)Nc1ccc(C(=O)OCc2cc(=O)n3nc(C4CC4)sc3n2)cc1	none (no result: Pf growth 48h, CHX counter, Shiga toxin inh, Pf growth 96h, NS1 function inh)
O=C(N/N=C/c1ccccn1)c1cc(C2CC2)nc2ccccc12	Pf growth 96h inconclusive
CCOC(=O)c1sc(N)nc1-c1ccccc1	none
O=C(NC1CCC(O)CC1)c1cc(-c2ccco2)nc2ccccc12 (centres undefined)	Sm TGR inh 11µM, Pf growth 48h inconclusive
